{"source": "PubChem BioAssay AID651813", "about": "(National Center for Advancing Translational Sciences (NCATS), 2012)", "note": "Several values for one entry are separate records, joined by “and”; a condition that tells them apart may be missing. Equal values may be shown once. Out of some 2,100 compounds screened, about 1,100 (52%) were called active. Roughly 27% stayed inconclusive and do not appear here. The set was probably picked from earlier hits. The list shows a part of the results. Unmarked numbers belong to inactive results. Calls come from the whole dose curve; as a rule, active = well fitted inhibition curve with a large enough effect; inconclusive = small, poorly fitted or top-dose-only effect; inactive = no such curve, though single readings can be large or run the other way. Potency is the fitted concentration of half-maximal effect."}
{"target": "DNA dC->dU-editing enzyme APOBEC-3G (Homo sapiens) (UniProt Q9HC16)", "sequence (Q9HC16 whole entry, looked up)": "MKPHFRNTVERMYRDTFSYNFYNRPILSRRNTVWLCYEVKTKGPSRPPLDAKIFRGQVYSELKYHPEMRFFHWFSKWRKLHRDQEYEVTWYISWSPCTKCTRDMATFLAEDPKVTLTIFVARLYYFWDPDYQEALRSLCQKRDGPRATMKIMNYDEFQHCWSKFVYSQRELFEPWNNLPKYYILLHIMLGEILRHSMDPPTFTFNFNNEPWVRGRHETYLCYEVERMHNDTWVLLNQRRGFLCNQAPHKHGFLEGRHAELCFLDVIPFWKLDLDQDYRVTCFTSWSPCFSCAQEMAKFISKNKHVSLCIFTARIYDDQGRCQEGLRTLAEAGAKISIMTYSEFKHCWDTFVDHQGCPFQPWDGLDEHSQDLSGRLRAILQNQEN", "experiment": "qHTS for inhibitors of Vif-A3G interactions: Cherry picks counterscreen;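 note: hits raise yellow fluorescence by blocking Vif-driven A3G-eYFP degradation; nearly all actives have a fitted effect of over 70% in size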;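 for max response: max response given as percent of control signal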", "settings": "HeLa A3G-eYFP + Vif (tagged APOBEC3G with the HIV-1 protein that degrades it), eYFP fluorescence, 24 h", "procedure,_shortened": "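Readout is eYFP fluorescence (488 nm excitation, 500-530 nm emission) measured on Acumen Explorer after 24 h compound exposure, several concentrations, at 37 deg C. Cells: HeLa stably co-expressing Vif and C-terminally eYFP-tagged A3G; MG132 positive control.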", "units": {"max response": "%"}}
{"smiles": "COc1ccc(NC(=O)CN2C(=O)C3(SCC(=O)N3c3ccccc3)c3ccccc32)cc1Cl", "note": "(stereo not drawn)", "max response": 10.4}
{"smiles": "CSCC[C@H](NC(=O)[C@H](Cc1ccccc1)n1c(=O)[nH]c2ccccc2c1=O)C(=O)N1CCC[C@@H]1C(=O)O", "max response": 6.25}
{"smiles": "CCCOc1ccc(NC(=O)CC2C(=O)N(c3ccc(OCC)cc3)C(=S)N2C2CC2)cc1", "note": "(stereo not drawn)", "max response": -18.2}
{"smiles": "COc1ccc2nc(SCC(C)=O)c(C#N)cc2c1", "Potency": "3.66 µM (active)"}
{"smiles": "COc1ccc2oc(-c3ccccc3[N+](=O)[O-])cc(=O)c2c1", "Potency": "5.59 µM (active)"}
{"smiles": "COc1ccccc1N=C(C)C1=C(O)CC(c2ccccc2)CC1=O", "note": "(stereo not drawn)", "Potency": "0.559 µM (active)"}
{"smiles": "CCN(CC)c1ccc(/C=C(/C#N)c2nc3ccccc3[nH]2)c(OC(C)C)c1", "max response": 42}
{"smiles": "C=CCn1c(O)c(N=NC(=O)CNC(=O)c2ccco2)c2ccccc21", "Potency": "12.5 µM (active)"}
{"smiles": "Nc1c(C(=O)Nc2ccc(S(=O)(=O)N3CCCC3)cc2)sc2nc3ccc(OC(F)(F)F)cc3cc12", "Potency": "18.4 µM (active)"}
{"smiles": "COc1ccc2nc(NC(=O)Nc3ccccc3OC)sc2c1", "Potency": "4.44 µM (active)"}
{"smiles": "Cc1ccc(S(=O)c2ccc([N+](=O)[O-])c3nonc23)cc1", "note": "(stereo not drawn)", "max response": 28.3}
{"smiles": "C=CCN1C(=O)/C(=C\\C=C2\\N(C)c3ccccc3C2(C)C)SC1=S", "Potency": "0.291 µM (active)"}
{"smiles": "CCOC(=O)N1CCN(C(=O)c2cc(-c3ccc(OCC)cc3)nc3ccccc23)CC1", "Potency": "7.04 µM (active)"}
{"smiles": "CCOc1ccccc1C(=O)Nc1c(C(=O)Nc2ccc(F)cc2)oc2ccccc12", "Potency": "2.06 µM (active)"}
{"smiles": "N#CC1=C(N)Oc2ccc3ccccc3c2C1c1cccnc1", "note": "(stereo not drawn)", "Potency": "6.27 µM (active)"}
{"smiles": "C/C(=N\\NC(=O)C(C)n1nc(C)c([N+](=O)[O-])c1C)c1ccccc1O", "note": "(stereo not drawn)", "max response": 3.13}
{"smiles": "CCCNC(=O)c1ccccc1NC(=O)c1ccc2c(c1)NC(=O)C(C)S2", "note": "(stereo not drawn)", "Potency": "7.04 µM (active)"}
{"smiles": "Cc1cccc(C(=O)NC(=S)N2CCc3ccccc3C2)c1", "max response": -2.8}
{"smiles": "Cc1ccc(N=C2NC(=O)/C(=C/c3cccn3C)S2)cc1", "Potency": "14 µM (active)"}
{"smiles": "COc1ccccc1C1=NOC(COc2ccc3c(C)cc(=O)oc3c2)C1", "note": "(stereo not drawn)", "Potency": "0.559 µM (active)"}
{"smiles": "N#CC(=Cc1ccccn1)c1nc(-c2ccc(Cl)cc2)cs1", "Potency": "6.27 µM (active)"}
{"smiles": "COc1cccc(Cn2c(-c3nonc3NC(C)=O)nc3ccccc32)c1", "Potency": "11.6 µM (active)"}
{"smiles": "O=c1cc(-c2ccccc2)[nH]c2ccccc12", "Potency": "3.14 µM (active)"}
{"smiles": "CCOC(=O)c1ccc(NC(=O)CSc2nc(-c3cccs3)cc(C(F)(F)F)c2C#N)cc1", "Potency": "23.1 µM (active)"}
{"smiles": "O=C(NC1CCCCC1)c1cccc2c1C(=O)c1ccc(N3CCC(Cc4ccccc4)CC3)cc1S2(=O)=O", "Potency": "15.8 µM (active)"}
{"smiles": "COc1cccc(CNCCSc2nnnn2C)c1OCc1ccc(F)cc1", "max response": 2.02}
{"smiles": "O=C1NC(c2cccc(Cl)c2)Nc2ccccc21", "note": "(stereo not drawn)", "Potency": "12.5 µM (active)"}
{"smiles": "Oc1sc(C=Nc2ccccc2)c2ccccc12", "Potency": "18.4 µM (active)"}
{"smiles": "CCOC(=O)c1[nH]c(C)c(C(=O)Nc2ccc(C)cc2C)c1C", "Potency": "3.96 µM (active)"}
{"smiles": "Cn1cc(C2=C(c3ccc(Cl)cc3Cl)C(=O)NC2=O)c2ccccc21", "Potency": "2.06 µM (active) and 8.2 µM (active)"}
{"smiles": "Oc1cccc(Nc2nc(O)c(/C=C3\\C=Nc4ccccc43)s2)c1", "Potency": "20.6 µM (active)"}
{"smiles": "Cn1c(=O)c2cc(NC(=O)Cc3cccc4ccccc34)ccc2n1-c1ccccc1", "Potency": "11.2 µM (active)"}
{"smiles": "C=CCOC(=O)C1=C(C)NC(C)=C(C(=O)OCC=C)C1c1cn(-c2ccccc2)nc1-c1ccco1", "max response": -22.7}
{"smiles": "Cc1ccc2c(Cl)c(C)c(N3CCCC3)nc2n1", "max response": -28.8}
{"smiles": "c1ccc2c(c1)Cc1cc3ccccc3nc1-2", "Potency": "1.64 µM (active)"}
{"smiles": "Cc1cc(NC(=O)NC(=O)c2ccccc2NC(=O)C(C)N)ccc1Oc1ncc(Br)cn1", "note": "(stereo not drawn)", "Potency": "0.444 µM (active)"}
{"smiles": "COc1ccc(OC)c(/C=C/c2nc3ccccc3[nH]c2=O)c1", "Potency": "7.31 µM (active)"}
{"smiles": "COc1ccc(NC(=O)C2Cc3c(-c4cccc(C(C)=O)c4)ccnc3O2)cc1", "note": "(stereo not drawn)", "Potency": "3.96 µM (active)"}
{"smiles": "COc1ccc(C(=O)/C=C/Nc2ccc([N+](=O)[O-])cc2C)c(OC)c1", "Potency": "23.1 µM (active)"}
{"smiles": "COc1cc2c(cc1OC)C(C)N(C(=O)c1cc(Cl)nc(Cl)c1)CC2", "note": "(stereo not drawn)", "Potency": "12.5 µM (active)"}
{"smiles": "C=CCN1C(=O)c2ccc(C(=O)N(CC(C)C)c3c(N)n(CCCC)c(=O)[nH]c3=O)cc2C1=O", "max response": 1.27}
{"smiles": "Cc1ccc(C(=O)c2cc([N+](=O)[O-])ccc2N2CCN(C)CC2)cc1", "Potency": "7.04 µM (active)"}
{"smiles": "COc1cc(C(=O)NCC(=O)N2CCN(S(=O)(=O)c3cc(C)ccc3C)CC2)cc(OC)c1OC", "Potency": "9.94 µM (active)"}
{"smiles": "N#C/C(=C\\c1cccc(O)c1)c1nc2ccccc2o1", "Potency": "7.04 µM (active)"}
{"smiles": "CCN(C)c1ccc(/C=N\\n2nnnc2N)cc1", "Potency": "5.59 µM (active)"}
{"smiles": "N#C/C(N=Nc1ccccc1O)=N\\Nc1ccccc1O", "Potency": "16.4 µM (active)"}
{"smiles": "CCOc1cc(C#N)c(NC(=O)c2cccnc2)cc1OCC", "Potency": "7.04 µM (active)"}
{"smiles": "COc1cc(Cl)c(C)cc1NC(=O)CN1CCN(C(=O)C2CC2)CC1", "max response": -28.2}
{"smiles": "FC(F)(F)c1ccccc1NC(=S)NN=C1CCCCCC1", "max response": 19.2}
{"smiles": "CCOC(=O)c1cnc(-n2nc(C)cc2C)nc1NNc1nc(-c2ccccc2)cc(-c2ccccc2)n1", "max response": 18.7}
{"smiles": "CCC(=O)NC(c1ccc(OC)cc1)c1c(O)ccc2ccccc12", "note": "(stereo not drawn)", "Potency": "9.94 µM (active)"}
{"smiles": "Cc1ccc2[nH]cc(/C=C/c3cc[n+](C)cc3)c2c1", "Potency": "1.4 µM (active)"}
{"smiles": "O=c1[nH]c2ccccc2n2c(=S)[nH]nc12", "max response": -15.5}
{"smiles": "CC(O)CN(CC(C)O)c1ccc2c(c1)Cc1cc([N+](=O)[O-])ccc1-2", "note": "(stereo not drawn)", "Potency": "0.58 µM (active)"}
{"smiles": "COc1ccc(-c2csc(-c3ccc(O)cc3)n2)cc1", "Potency": "5.59 µM (active)"}
{"smiles": "CCCCCCc1cc2cc(-c3nnc(-c4ccccc4)o3)c(=O)oc2cc1O", "Potency": "1.98 µM (active)"}
{"smiles": "O=C(N/N=C/c1sc(=O)n(Cc2ccc(Br)cc2)c1Cl)c1ccco1", "max response": -16.3}
{"smiles": "Cc1ccc(-n2nc3c(SCCN4CCOCC4)nnc(C)c3c2C)cc1", "max response": -27.8}
{"smiles": "COc1cc(/C=C2\\SC(=S)N(NC(=O)c3ccccc3OC)C2=O)ccc1O", "max response": -17.8}
{"smiles": "CC(C)OC(=O)c1ccc(NCc2cc(O)ccc2O)cc1Cl", "max response": -19.4}
{"smiles": "COc1cc(N2CCCC2)c(OC)cc1/C=C(/C#N)c1ccc(F)cc1", "Potency": "8.2 µM (active)"}
{"smiles": "CC(C)OC(=O)c1cc(C(=O)c2cc(F)ccc2O)coc1=N", "Potency": "20.6 µM (active)"}
{"smiles": "CCn1c(=O)c2cc(C(=O)NCCCOC)sc2c2ccccc21", "Potency": "7.04 µM (active)"}
{"smiles": "COc1cc(C2Nc3ccc4ncccc4c3C3=C2C(=O)CCC3)cc(OC)c1O", "note": "(stereo not drawn)", "Potency": "11.2 µM (active)"}
{"smiles": "Cc1ccc(C)c(NC(=O)Cn2cc(S(=O)(=O)Cc3cccc(Cl)c3)c3ccccc32)c1", "Potency": "18.4 µM (active)"}
{"smiles": "COCCN(CCOC)Cc1c(O)ccc2c1O/C(=C\\c1ccc(C)o1)C2=O", "max response": -11.8}
{"smiles": "CN(C)c1ccc(/C=C/c2ccnc3ccccc23)cc1C=O", "Potency": "5.17 µM (active)"}
{"smiles": "C=CCN=c1scc(-c2ccc(F)cc2)n1/N=C/c1ccccn1", "max response": -11.2}
{"smiles": "COc1ccc(S(=O)(=O)NN(C)c2nc(C(F)(F)F)nc3ccccc23)cc1", "Potency": "7.04 µM (active)"}
{"smiles": "COc1ccc2c(c1)c(/C=C/c1cc[n+](C)cc1)cn2C", "Potency": "2.23 µM (active)"}
{"smiles": "O=S(=O)(Nc1nc2ccccc2nc1OCC(F)(F)F)c1cccs1", "max response": -0.0016}
{"smiles": "CCn1ncc(/C=N\\NC(=O)c2csc3ccccc23)c1C", "Potency": "5.59 µM (active)"}
{"smiles": "CCN(CC)c1ccc(/C=C2\\C(=N)N3N=C(CC(=O)N4CCOCC4)SC3=NC2=O)cc1", "Potency": "1.58 µM (active)"}
{"smiles": "C=CCNc1nc2cc(-c3cccc(Cl)c3)sc2c(=O)n1C", "Potency": "14 µM (active)"}
{"smiles": "CCSc1nccc(-c2nn(-c3ccc(C)cc3)ccc2=O)n1", "Potency": "3.53 µM (active)"}
{"smiles": "CCN(CCCN(C)C)c1ccc(/C=C/c2ccnc3ccccc23)cc1", "Potency": "18.4 µM (active)"}
{"smiles": "COc1ccccc1/C=N/NC(=S)Nc1cccnc1", "max response": -12.2}
{"smiles": "CC(=O)c1cccc(-c2ccnc3c2CC(C(=O)Nc2ccc(Cl)cc2)O3)c1", "note": "(stereo not drawn)", "Potency": "12.5 µM (active)"}
{"smiles": "CCCCN(CCCC)c1ccc(/C=C/c2ccnc3ccccc23)cc1", "Potency": "16.4 µM (active)"}
{"smiles": "O=C(C(=O)N1CCN(c2ccccc2Cl)CC1)c1c[nH]c2ccccc12", "max response": -13.1}
{"smiles": "COc1ccc(-n2nnnc2-c2cccc(OC)c2)cc1", "Potency": "1.98 µM (active)"}
{"smiles": "c1ccc(-c2nccc(-c3ccc4c(c3)OCO4)n2)cc1", "Potency": "4.98 µM (active)"}
{"smiles": "CN(C)S(=O)(=O)c1ccc2c(c1)/C(=C/c1cc3c([nH]1)CCCC3)C(=O)N2", "Potency": "2.8 µM (active)"}
{"smiles": "CCc1cc[n+](-c2nc3ccccc3nc2[N-]S(=O)(=O)c2ccc(Br)s2)cc1", "Potency": "23.1 µM (active)"}
{"smiles": "CSc1nc2ccccc2cc1/C=C(\\C#N)c1ccccc1", "Potency": "6.27 µM (active)"}
{"smiles": "COc1cc(-c2nc3ccc(C)cn3c2NCc2ccccc2)ccc1SC1CCCCC1", "max response": 34.4}
{"smiles": "O=C(NC1CC1)c1cccc2c1C(=O)c1ccc(N3CCC(Cc4ccccc4)CC3)cc1S2(=O)=O", "Potency": "20.6 µM (active)"}
{"smiles": "CC(=O)Nc1ccc2c(c1)Cc1ccc(Cl)cc1-2", "max response": -8.49}
{"smiles": "S=C(NCc1ccco1)Nc1ccc(Cl)cn1", "max response": -10.1}
{"smiles": "Cc1ccc(-c2ccc(/C=N/NC(N)=S)o2)cc1", "max response": -14.5}
{"smiles": "Cc1cccc(OCCOc2ccccc2C=C(C#N)C#N)c1", "Potency": "22.3 µM (active)"}
{"smiles": "O=C1/C(=C\\c2cc([N+](=O)[O-])ccc2O)SC(=S)N1Cc1ccc(Cl)cc1", "Potency": "18.4 µM (active)"}
{"smiles": "CC(C)CN(CC(C)C)S(=O)(=O)c1ccc(C(=O)Nc2sc3c(c2C(N)=O)CCN(C(C)C)C3)cc1", "Potency": "18.4 µM (active)"}
